Records with an inconclusive call do not appear. The source made the active and inactive calls. Unless noted, calls come from the whole dose curve; as a rule, active = well fitted curve in the direction sought with a large enough effect; inconclusive = small, poorly fitted or top-dose-only effect, or another doubt; inactive = no such curve, though single readings can be large; an effect the other way counts as inactive or inconclusive.
Experiments:
[1] = molecular target: Cytochrome P450 1A2 (Homo sapiens) (UniProt P05177); test: qHTS for inhibitors of CYPIA2 against the NCATS DSHEA and TCM libraries (AID 1919976);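 note: light from luciferin formed by CYP1A2 from a pro-luciferin substrate; % is set by controls: 0 for no effect and ±100 for the full control effect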
How it was run: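 In this quantitative HTS, inhibition of recombinant human CYP1A2 was measured as loss of luciferin-derived luminescence. Turnover ran 30-45 min at RT after NADPH regeneration solution was added.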

[2] = qHTS Counterscreen for compound interference against the NCATS DSHEA and TCM libraries (AID 1919978); conditions: firefly luciferase detection reagent interference, luminescence;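 note: compounds preincubated with 1 µM D-luciferin or buffer before detection reagent; % of control where 0% means no effect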
How it was run: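 Compounds, titrated from 19.5 nM to 39.8 uM final, were pinned onto 1 uM D-luciferin or plain 100 mM potassium phosphate. After 15 min at room temperature, luciferin detection reagent was added for 30 min before the luminescence read.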

[3] = Dual reporter qHTS for agonist of Pregnane X Receptor (hPXR) against the NCATS DSHEA and TCM libraries: Fluorescence readout (AID 1920058); note: 0% is about no effect
How it was run: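 Measures viability of the PXR reporter HepG2 line by protease-substrate fluorescence (405/540 nm), taken 1 h after CellTiter-Fluor addition. Substances are tested as concentration series over a ~24 h exposure, with rifampicin as agonist control.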

[4] = molecular target: Nuclear receptor subfamily 1 group I member 2 (Homo sapiens) (UniProt O75469); test: Dual reporter qHTS for agonist of Pregnane X Receptor (hPXR) against the NCATS DSHEA and TCM libraries: Luminescence readout (AID 1920059); note: 0% is about no effect
How it was run: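 hPXR-Luc HepG2 cells, 2000/well in 5% charcoal-stripped FBS medium, attached 5 h, then exposed 24 h at 37C to compounds. Viability by CellTiter-Fluor, then luciferase luminescence with ONE-Glo.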

[5] = Dual reporter qHTS for antagonist of Pregnane X Receptor (hPXR) against the NCATS DSHEA and TCM libraries: Fluorescence Readout (AID 1920061); note: 0% is about no effect
How it was run: (§1)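 Rifampicin-stimulated (2 uM final) hPXR-luciferase HepG2 cells were treated for 24 h with DSNP/TCM substances. Viability came from CellTiter-Fluor fluorescence, reporter activity from ONE-Glo luminescence.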

[6] = qHTS profiling for inhibitors of Plasmodium falciparum proliferation (AID 504749);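 note: 0% = DMSO vehicle and full inhibition = artemisinin control; nearly all actives have a fitted effect of over 60% in size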; conditions: P. falciparum in erythrocytes, SYBR Green DNA, 72 h, at 28.7 µM (top of the series)
How it was run: (§2)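 Readout was DNA-dye fluorescence from lysed cultures, ex 485/em 535 nm. Parasitized red cells had grown 72 h with compound; data scaled between 0.29 uM artemisinin and DMSO wells and corrected using vehicle-only plates.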

[7] = tested on: 3D7; test: as above; conditions: P. falciparum in erythrocytes, SYBR Green DNA, 72 h; series mostly up to 28.7 µM
How it was run: as §2

[8] = tested on: 7G8; test: as above; conditions: P. falciparum in erythrocytes, SYBR Green DNA, 72 h; series mostly up to 28.7 µM
How it was run: as §2

[9] = qHTS drug screen for cell cycle checkpoint inhibitors in PARPi-resistant BRCA-mutant ovarian cancer cell lines. (AID 1963452; calls by dose curve; note: potency is the fitted concentration of half-maximal effect); conditions: PEO1/OlaR viability, CellTiter-Glo luminescence, 96 h; for Z-AUC: stronger effect = lower value
How it was run: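 PEO1, PEO4 and PEO1/OlaR ovarian cancer cells, 600 per well, exposed 96 h at 37C to a dilution series. Viability read by CellTiter-Glo luminescence, normalized to DMSO and empty wells; activity summarized as Z-AUC.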

[10] = molecular target: Nuclear receptor subfamily 1 group I member 2 (Homo sapiens) (UniProt O75469); test: Dual reporter qHTS for antagonist of Pregnane X Receptor (hPXR) against the NCATS DSHEA and TCM libraries: Luminescence Readout (AID 1920060); note: 0% is about no effect
How it was run: as §1

[11] = measured here: PEO1 parental Z-AUC

Nuclear receptor subfamily 1 group I member 2 (Homo sapiens), sequence (O75469 whole entry, looked up): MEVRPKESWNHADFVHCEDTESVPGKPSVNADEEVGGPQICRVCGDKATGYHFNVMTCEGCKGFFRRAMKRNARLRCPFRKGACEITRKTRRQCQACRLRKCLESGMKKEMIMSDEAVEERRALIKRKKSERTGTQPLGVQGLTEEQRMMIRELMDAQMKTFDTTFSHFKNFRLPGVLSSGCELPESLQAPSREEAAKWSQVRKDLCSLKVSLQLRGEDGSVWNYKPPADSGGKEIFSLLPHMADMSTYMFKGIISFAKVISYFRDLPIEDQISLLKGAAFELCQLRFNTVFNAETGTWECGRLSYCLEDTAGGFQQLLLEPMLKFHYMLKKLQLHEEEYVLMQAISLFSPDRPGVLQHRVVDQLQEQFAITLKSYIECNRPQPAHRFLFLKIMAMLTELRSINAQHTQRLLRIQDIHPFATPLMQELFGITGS
Cytochrome P450 1A2 (Homo sapiens), sequence (P05177 whole entry, looked up): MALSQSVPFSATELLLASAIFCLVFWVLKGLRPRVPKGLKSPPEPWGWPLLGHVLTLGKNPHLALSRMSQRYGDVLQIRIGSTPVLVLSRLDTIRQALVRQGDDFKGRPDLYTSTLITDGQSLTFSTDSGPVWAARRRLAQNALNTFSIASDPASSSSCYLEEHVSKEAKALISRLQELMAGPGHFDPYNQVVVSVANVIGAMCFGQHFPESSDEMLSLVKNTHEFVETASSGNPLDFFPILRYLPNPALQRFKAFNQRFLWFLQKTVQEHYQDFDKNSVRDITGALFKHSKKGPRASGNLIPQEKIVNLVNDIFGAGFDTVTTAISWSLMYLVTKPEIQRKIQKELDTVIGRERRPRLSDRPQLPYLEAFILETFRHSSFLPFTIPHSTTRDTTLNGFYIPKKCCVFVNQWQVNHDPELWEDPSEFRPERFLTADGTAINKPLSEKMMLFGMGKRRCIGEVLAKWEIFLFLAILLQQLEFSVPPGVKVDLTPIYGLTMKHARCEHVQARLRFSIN

Oc1cc(O)c2c(c1)OC(c1ccc(O)c(O)c1)C(O)C2 (centres undefined)
outcome [1]: inactive | max response [2]: 0.755% (inactive) | outcome [3]: inactive | outcome [4]: inactive | outcome [5]: inactive | activity, negative = inhibition ([6]; parasite line A): -12.6% (inactive) | activity, negative = inhibition ([6]; parasite line B): -13.8% (inactive) | Potency [7]: inactive | Potency [8]: inactive

OCc1ccccc1O[C@@H]1O[C@H](CO)[C@@H](O)[C@H](O)[C@H]1O
Z-AUC [9]: 1.58 (inactive) | Z-AUC [9, 11]: 1.17 | Z-AUC ([9]; measured here: PEO4 Z-AUC): 0.966

CCOc1cc2ncc(C#N)c(Nc3ccc(OCc4ccccn4)c(Cl)c3)c2cc1NC(=O)/C=C/CN(C)C
Z-AUC [9]: 0.57 (inactive) | Z-AUC [9, 11]: 0.366 | Z-AUC ([9]; measured here: PEO4 Z-AUC): -0.0482

C[C@H]1CN(C[C@H](Cc2ccccc2)C(=O)NCC(=O)O)CC[C@@]1(C)c1cccc(O)c1
Z-AUC [9]: -0.66 (inactive) | Z-AUC [9, 11]: -0.254 | Z-AUC ([9]; measured here: PEO4 Z-AUC): -0.529

NS(=O)(=O)NCCNc1nonc1C(=Nc1ccc(F)c(Br)c1)NO
Z-AUC [9]: 1.03 (inactive) | Z-AUC [9, 11]: 0.698 | Z-AUC ([9]; measured here: PEO4 Z-AUC): 1.08

CCC(=O)NS(=O)(=O)c1ccc(-c2c(-c3ccccc3)noc2C)cc1
Z-AUC [9]: -0.948 (inactive) | Z-AUC [9, 11]: -1.08 | Z-AUC ([9]; measured here: PEO4 Z-AUC): -1.33

O=C(C1CC1)N1CC[C@@H](Cc2n[nH]c(=O)n2-c2ccc(-c3ccc4occc4c3)cc2)C1
Z-AUC [9]: 1.31 (inactive) | Z-AUC [9, 11]: 0.792 | Z-AUC ([9]; measured here: PEO4 Z-AUC): 0.425

CN1C(=O)N[C@@H](Cc2c[nH]c3c(Cl)cccc23)C1=O
Z-AUC [9]: -0.9 (inactive) | Z-AUC [9, 11]: -0.75 | Z-AUC ([9]; measured here: PEO4 Z-AUC): -0.721

Cc1nn(C)c2c1C(c1ccc(C(F)(F)F)cc1)C(C#N)=C(N)O2 (centres undefined)
Z-AUC [9]: 0.183 (inactive) | Z-AUC [9, 11]: 1.31 | Z-AUC ([9]; measured here: PEO4 Z-AUC): 1.26

CC1=C(/C=C/C(C)=C/C=C/C(C)=C/C=C/C=C(C)/C=C/C=C(C)/C=C/C2=C(C)CCCC2(C)C)C(C)(C)CCC1
max response [2]: -3.35% (inactive) | outcome [3]: inactive | outcome [4]: inactive | outcome [10]: inactive | outcome [5]: inactive | Z-AUC [9]: 1.77 (inactive) | Z-AUC [9, 11]: 1.11 | Z-AUC ([9]; measured here: PEO4 Z-AUC): 0.804 | activity, negative = inhibition ([6]; parasite line A): 0.195% (inactive) | activity, negative = inhibition ([6]; parasite line B): -0.801% (inactive) | Potency [7]: inactive | Potency [8]: inactive

NC1CCC(N[C@@H]2C[C@H]2c2ccccc2)CC1 (some centres undefined)
Z-AUC [9]: -1.43 (inactive) | Z-AUC [9, 11]: -0.571 | Z-AUC ([9]; measured here: PEO4 Z-AUC): -0.668

COc1cc2c(cc1O)CCN[C@]21CS[C@@H]2c3c(OC(C)=O)c(C)c4c(c3[C@H](COC1=O)N1[C@@H]2[C@H]2c3c(cc(C)c(OC)c3O)C[C@@H]([C@@H]1O)N2C)OCO4
Potency [9]: 39.9 nM (active) | Z-AUC [9, 11]: -2.17 | Z-AUC ([9]; measured here: PEO4 Z-AUC): -1.65

CNC(=O)c1ccc(Nc2ncc(C(F)(F)F)c(NCc3nccnc3N(C)S(C)(=O)=O)n2)cc1
Z-AUC [9]: -0.202 (inactive) | Z-AUC [9, 11]: 0.488 | Z-AUC ([9]; measured here: PEO4 Z-AUC): -0.174
